# In PubChem BioAssay:
# “And” between values parts separate entries of the source, which are not always exact repeats. Identical values can stand only once. The source holds several records for some structures; these can differ, active in one and inactive in another. The source made the active and inactive calls. Unless noted, no rule for the calls is given here.
# How the values were obtained:
# [1] = Cy5 fluorescence interference with SSB-bound oligo, artefact control for HCV NS3 helicase inhibitor project, biochemical, NIH Clinical Collection, E. coli SSB (AID 743268)
# [2] = tested on: Hepatitis C virus NS3 helicase; assay: HCV NS3 helicase inhibitors, primary screen, biochemical, fluorescence polarization, NIH Clinical Collection (AID 743270); details: NS3 helicase binding to Cy5-dT15 DNA, stronger effect = higher value, concentration not given here
# [3] = biological target: Single-stranded DNA-binding protein (Escherichia coli (strain K12)) (UniProt P0AGE0); assay: E. coli SSB displacement from DNA, counter-screen for HCV NS3 helicase inhibitor project, biochemical, fluorescence polarization, NIH Clinical Collection (AID 743271; in the data active = inhibition above about 28%); details: stronger effect = higher value, concentration not given here
# [4] = fluorescence interference in NS3h assay format, artefact control for HCV NS3 helicase inhibitor project, biochemical, NIH Clinical Collection (AID 743272); details: fluorescence interference counterscreen, stronger effect = lower value;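 also: HCV NS3 helicase with a Cy5 labelled single stranded DNA probe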
# [5] = tested on: Neuropilin-2 / VEGF-C interaction (human); assay: inhibitors of NRP2–VEGF-C binding, biochemical, microplate binding format, z-score (AID 743281); details: microplate NRP2/VEGF-C binding assay; stronger effect = lower value
# [6] = stimulators of nuclear beta-catenin in C2C12, primary screen, imaging, WNT3A-conditioned medium, mouse C2C12, NPC library (AID 1117326; in the data active = nuclear beta-catenin stimulation mostly above about 4.2%, no sharp cut-off; inactive = mostly below about 10%); details: stronger effect = higher value
# [7] = stimulators of insulin release from INS-1E, primary screen, cell-based, 5 mM glucose, NPC library (AID 1117329;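 active = compound raises insulin release from rat beta cells at 5 mM glucose, no numeric limit stated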); details: rat INS-1E insulin secretion, at 10 µM, stronger effect = higher value
# [8] = growth inhibition of GSK3B-pretreated HCT116 cells – cell-based, CellTiter-Glo, 0.2 to 20 µM (AID 1117336;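 active = compounds lowering colon cancer cell viability after pretreatment blocking the GSK3B kinase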); details: HCT116 viability after GSK3B inhibitor, at 20 µM, stronger effect = higher value
# [9] = inhibition of endothelial tube formation, primary screen, imaging, VEGF stimulated, CD31 staining, tube area, NPC library (AID 1117340;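 active = compound that reduces growth-factor-driven endothelial tube area in a mixed cell culture, no cutoff stated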); details: VEGF-stimulated ADSC/ECFC co-culture, at 10 µM, stronger effect = higher value
# [10] = glucagon-like peptide 1 release enhancers, primary assay, NCI-H716 cell line, NPC library (AID 1117341;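 active = compound raises GLP1 secretion from the human gut endocrine cells, with no numeric limit stated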); details: NCI-H716 cells, at 10 µM, stronger effect = higher value
# [11] = HCT116 colon cancer cell growth inhibition, primary screen, CellTiter-Glo luminescence, NPC library (AID 1117342;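 active = compounds that lower survival of HCT116 colon cancer cells in the luminescence readout, no numeric limit stated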); details: at 20 µM (top of the series)
# [12] = CellTiter-Glo luminescent readout of SW480 viability loss, NPC library primary (AID 1117343;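 active = compounds that lower viability of the colon cancer cells in the luminescence readout, with no numeric limit stated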); details: CellTiter-Glo luminescence; at 20 µM (top of the series)
# [13] = decreased DLD-1 cellular survival, CellTiter-Glo luminescent readout, NPC compound collection, primary HTS (AID 1117346;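 active = compounds that lower survival of DLD-1 colon cancer cells in the luminescence readout, no cutoff given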); details: DLD-1 viability, CellTiter-Glo luminescence; at 20 µM (top of the series)
# [14] = tested on: Hepatitis C virus NS3 helicase; assay: HCV NS3 helicase inhibitors, primary screen, biochemical, fluorescence polarization, LOPAC1280 library (AID 687035; in the data active = inhibition above about 37%); details: Purified HCV NS3 helicase, Cy5-dT15 ssDNA binding fluorescence polarization; stronger effect = higher value; concentration not given here
# [15] = Cy5 fluorescence quenching or enhancement artefacts, artefact control for HCV NS3 helicase inhibitor project, biochemical, LOPAC1280 (AID 687037); details: Cy5-DNA-NS3h complex fluorescence interference counterscreen
# [16] = liver-stage malaria parasite growth inhibition, primary screen, cell-based, HepG2, luciferase luminescence, HepG2 viability (AID 624349; in the data active = parasite load remaining mostly below about 12%, no sharp cut-off; inactive = mostly above about 10%;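 also: 100% = mean of DMSO negative control wells on the same plate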); details: P. berghei liver stage in HepG2, luciferase luminescence, concentration not given here; parasite load remaining: stronger effect = lower value; viability: measured here: HepG2 viability without parasites
Compound,fluorescence ratio [1],inhibition [2],inhibition [3],fluorescence ratio [4],z-score [5],nuclear beta-catenin stimulation ([6]; at 10 µM),"nuclear beta-catenin stimulation ([6]; stimulation, at 2 µM)",insulin secretion stimulation [7],viability decrease [8],tube area decrease [9],GLP1 secretion stimulation [10],inhibition of viability [11],viability decrease (inhibition) [12],viability decrease (inhibition) [13],inhibition [14],fluorescence ratio (interference) [15],parasite load remaining [16],viability [16],outcome [5]
CN1CCCCC1CCN1c2ccccc2Sc2ccc(S(C)=O)cc21 (stereo unspecified),0.96 (inactive),-2.77% (inactive),-3.18% (inactive),0.95 (inactive),0.284 (inactive),2.6% (inactive),3.5%,15.2% (inactive),51% (active),16.9% (inactive),12.7% (inactive),36.7% (active),31.7% (inactive),9.3% (inactive),–,–,–,–,–
O=C(CCNNC(=O)c1ccncc1)NCc1ccccc1,1.01 (inactive),0.66% (inactive),-1.97% (inactive),0.97 (inactive),-0.136 (inactive),-1% (inactive),0.1%,-2.7% (inactive),29.1% (inactive),-20.5% (inactive),0.6% (inactive),-8.3% (inactive),81.2% (active),31.8% (inactive),-4% (inactive),1 (inactive),–,–,–
COc1ccccc1OCC(O)CN1CCN(CC(=O)Nc2c(C)cccc2C)CC1 (stereo unspecified),1.02 (inactive),-3.56% (inactive),-4.72% (inactive),0.9 (inactive),0.514 (inactive),2.5% (inactive),1.4%,0.8% (inactive),-14.5% (inactive),0.2% (inactive),2.2% (inactive),9.23% (inactive),-16.2% (inactive),-14.6% (inactive),-7% (inactive),0.9 (inactive),–,–,–
COc1cc2nc(N3CCN(C(=O)C4CCCO4)CC3)nc(N)c2cc1OC (stereo unspecified),0.99 (inactive) and 1.03 (inactive),0.4% (inactive) and -6.82% (inactive),-3.18% (inactive) and 1.05% (inactive),0.95 (inactive) and 1.02 (inactive),-0.533 (inactive),0.8% (inactive),1.4%,0.35% (inactive),7.5% (inactive),9.3% (inactive),1.3% (inactive),-9.1% (inactive),-2.8% (inactive),5.5% (inactive),-3% (inactive),1 (inactive),–,–,–
CCOC(=O)[C@H](CCc1ccccc1)N[C@@H](C)C(=O)N1[C@H](C(=O)O)C[C@@H]2CCC[C@@H]21,1.01 (inactive) and 1.04 (inactive),-1.98% (inactive) and -3.18% (inactive),-0.1% (inactive) and -0.48% (inactive),0.79 (active) and 1.02 (inactive),-0.497 (inactive),0.8% (inactive),1.9%,1.25% (inactive),13.8% (inactive),-11% (inactive),2.1% (inactive),6.1% (inactive),-19% (inactive),-0.3% (inactive),–,–,–,–,–
NS(=O)(=O)c1cc(C(=O)O)c(NCc2ccco2)cc1Cl,0.95 (inactive),–,–,0.89 (inactive),–,0.5% (inactive),1.3%,-2% (inactive),-10.1% (inactive),13% (inactive),0.9% (inactive),-10.4% (inactive),-18% (inactive),-1.6% (inactive),–,–,–,–,–
CN(CCCN1c2ccccc2CCc2ccccc21)CC(=O)c1ccc(Cl)cc1,0.86 (inactive),7.52% (inactive),2.98% (inactive),1.21 (active),–,1.2% (inactive),-1.4%,10.9% (inactive),6.7% (inactive),29.2% (inactive),4.6% (inactive),33.2% (inactive),84.8% (active),39% (inactive),–,–,66.2% (inactive),68.6%,inactive
O=C(c1ccc(F)cc1)C1CCN(CCn2c(=S)[nH]c3ccccc3c2=O)CC1,1.05 (inactive),10.7% (inactive),26.1% (inactive),1.06 (inactive),0.126 (inactive),2.2% (inactive),-0.2%,-1.4% (inactive),63.4% (active),-7.4% (inactive),3.7% (inactive),69.7% (active),69.7% (active),59.8% (active),–,–,28.9% (inactive),66.9%,–
CN1CCC(=C2c3ccccc3CCc3sccc32)CC1,0.99 (inactive),-1.98% (inactive),-0.87% (inactive),0.94 (inactive),1.11 (inactive),-0.8% (inactive),-1.1%,6.65% (inactive),47.1% (inactive),28.1% (inactive),5.3% (inactive),20.1% (inactive),103% (active),26.9% (inactive),–,–,28.2% (inactive) and 50.3% (inactive) and 34.4% (inactive),70.7% and 95.5% and 65.5%,–
CC(=O)NS(=O)(=O)c1ccc(N)cc1,1.03 (inactive),-5% (inactive),-5.05% (inactive),1.01 (inactive),–,-0.3% (inactive),-0.1%,-1.9% (inactive),-5.2% (inactive),14.5% (inactive),-1.7% (inactive),1.2% (inactive),-3.2% (inactive),-1.3% (inactive),–,–,–,–,–
CC(C)NCC(O)COc1ccc(COCCOC(C)C)cc1 (stereo unspecified),1.04 (inactive),1.19% (inactive),-0.1% (inactive),0.94 (inactive),-0.164 (inactive),0.8% (inactive),1.2%,1.2% (inactive),6.2% (inactive),-2.7% (inactive),-1.1% (inactive),-3.93% (inactive),0% (inactive),-4.5% (inactive),2% (inactive),1 (inactive),–,–,–
CCc1oc2ccccc2c1C(=O)c1cc(Br)c(O)c(Br)c1,0.92 (inactive),-2.84% (inactive),9.06% (inactive),0.93 (inactive),0.212 (inactive),5.3% (inactive),4.6%,4.6% (inactive),116% (active),101% (active),21.4% (active),124% (active),154% (active),101% (active),–,–,–,118% and 76% and 66.9%,–
CC(C)NCC(O)COc1ccc(CCOCC2CC2)cc1 (stereo unspecified),1.03 (inactive),5.94% (inactive),3.75% (inactive),0.95 (inactive),-0.0183 (inactive),3.6% (inactive),3.7%,-1.4% (inactive),-6.1% (inactive),26% (inactive),1.9% (inactive),14.2% (inactive),10.9% (inactive),2.1% (inactive),-6% (inactive),0.9 (inactive),–,–,–
CCN1CC(CCN2CCOCC2)C(c2ccccc2)(c2ccccc2)C1=O (stereo unspecified),0.9 (inactive),-8.95% (inactive),5.91% (inactive),0.88 (inactive),-0.0578 (inactive),-1.3% (inactive),-3.1%,0.3% (inactive),11.2% (inactive),-7% (inactive),3.1% (inactive),17% (inactive),13.5% (inactive),4.2% (inactive),–,–,66% (inactive),70.6%,–
CN1CCC(=C2c3ccccc3CC(=O)c3sccc32)CC1,0.97 (inactive),-6.33% (inactive),-0.39% (inactive),0.93 (inactive),-0.206 (inactive),1.3% (inactive),-1.2%,3.05% (inactive),10.7% (inactive),-3.1% (inactive),5.2% (inactive),15.7% (inactive),38.1% (inactive),-6.6% (inactive),-3% (inactive),1 (inactive),–,–,–
Cc1ncc([N+](=O)[O-])n1CC(O)CCl (stereo unspecified),0.99 (inactive),5.94% (inactive),0.67% (inactive),0.99 (inactive),-0.43 (inactive),0.8% (inactive),1.1%,-1.6% (inactive),-3.65% (inactive),-4.9% (inactive),-0.1% (inactive),0.2% (inactive),-45.6% (inactive),-4.95% (inactive),–,–,–,–,–
